Data as given in PubChem BioAssay (NCATS).
Inconclusive results are not listed. Values without a mark were called inactive. The source made the active and inactive calls. Calls come from the whole dose curve; as a rule, active = well fitted inhibition curve with a large enough effect; inconclusive = small, poorly fitted or top-dose-only effect; inactive = no such curve, though single readings can be large or run the other way.

test system: Zika virus NS2B-NS3 protease (linked construct); assay: Primary screen NINDS Rhodamine qHTS for Zika virus inhibitors (AID 1347160); conditions: purified NS2B-NS3 protease, Rhodamine110 substrate fluorescence; series mostly up to 57.1 µM; activity change, negative = inhibition: at the top concentration; note: nearly all actives have a fitted effect of over 55% in size
In short: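 Rhodamine110-peptide cleavage (1.5 µM substrate) by 25 nM linked NS2B-NS3 enzyme at pH 8.0 (Tris, Tween 20), after 15 min RT preincubation with compounds; 15-min fluorescence change normalized to controls and Hill-fitted.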
% is set by controls: 0 for no effect and ±100 for the full control effect; potency is the fitted concentration of half-maximal effect.

Row | SMILES | activity change, negative = inhibition | Potency | outcome
1 | Cc1c(NC(=O)c2ccc(C(C)(C)C)cc2)cccc1-c1cn(C)c(=O)c(Nc2ccc(C(=O)N3CCOCC3)cc2)n1 | -15.1% [at 33.1 µM] |  | 
2 | COc1ccc2cc(-c3nc(-c4ccc(S(C)=O)cc4)[nH]c3-c3ccncc3)ccc2c1 (configuration not stated) | 5.96% |  | 
3 | CCOc1ccc(Nc2nc(-c3c(C)nc4ccccn34)cs2)cc1 | 21.9% |  | 
4 | O=C(O)C(O)Cc1ccc(O)c(O)c1 (configuration not stated) |  | 3.49 µM (active) | 
5 | COc1cc(N2CCC(N3CCN(C)CC3)CC2)ccc1Nc1ncnc(Nc2ccccc2S(=O)(=O)C(C)C)n1 | 42.6% |  | 
6 | CN(C)C1CCN(C(=O)c2ccc(NC(=O)Nc3nc(N4CCOCC4)nc(N4CCOCC4)n3)cc2)CC1 | 1.95% [at 33.1 µM] |  | 
7 | O=c1cc(CN2CCOCC2)occ1OCCCCCSc1ccnc2cc(C(F)(F)F)ccc12 | 28.6% |  | 
8 | COc1ncc(-c2ccc3nccc(-c4ccnnc4)c3c2)cc1NS(=O)(=O)c1ccc(F)cc1F | -17.8% |  | 
9 | O=C(O)CCc1nc(-c2ccccc2)c(-c2ccccc2)o1 | -7.72% |  | 
10 | CN(C[C@@H]1COCCO1)S(=O)(=O)Nc1ccc2ccc3ncc(-c4cnn(C)c4)cc3c(=O)c2c1 | -4.19% |  | 
11 | COc1cc2ncnc(-n3nc(-c4ccccn4)nc3N)c2cc1OC | 12.2% [at 33.1 µM] |  | 
12 | CC(C)(C)Cn1c(N)nc2ccc(-c3[nH]c(C(C)(C)C)nc3-c3ccc(F)cc3)nc21 | -15.5% |  | 
13 | CC(C)[C@H](CO)Nc1nc(Nc2ccc(C(=O)O)c(Cl)c2)c2ncn(C(C)C)c2n1 | 21.1% [at 33.1 µM] |  | 
14 | Cn1c(N2CCCCS2(=O)=O)nc(C(=O)NCc2ccc(F)cc2)c(O)c1=O | 33.8% |  | 
15 | COc1cc2nc(-c3ccc(N4CCN(C)CC4)cc3)nc(NCCN3CCOCC3)c2cc1OC | 52.3% |  | 
16 | COc1cc(Nc2ncc(F)c(Nc3ccc4c(n3)NC(=O)C(C)(C)O4)n2)cc(OC)c1OC | 68.2% |  | 

Row | SMILES | activity change, negative = inhibition | Potency | outcome
17 | CCOC(=O)C1=C(N)Oc2ccc(Br)cc2C1C(C#N)C(=O)OCC (configuration not stated) |  | inactive | 
18 | C=C1C(=O)[C@@]23C(CC[C@@H]1[C@H]2O)[C@@]12CO[C@]3(O)[C@@H](O)[C@@H]1C(C)(C)CC[C@@H]2O (some centres not stated) |  |  | inactive
19 | NC(=O)c1cccc(-c2cc(Nc3ccc(OC(F)(F)F)cc3)ncn2)c1 | -13.2% |  | 
20 | Cc1nc(N)sc1-c1ccnc(Nc2ccc(N3CCOCC3)cc2)n1 | -4.16% |  | 
21 | CO[C@H]1C=CO[C@@]2(C)Oc3c(C)c(O)c4c(O)c(c5c(c4c3C2=O)NC2(CCN(CC(C)C)CC2)N=5)=NC(=O)C(C)=CC=C[C@H](C)[C@H](O)[C@@H](C)[C@@H](O)[C@@H](C)[C@H](OC(C)=O)[C@H]1C | -5.66% |  | 
22 | CNC1CCC(N(Cc2cccc(-c3ccncc3)c2)C(=O)c2sc3c(F)ccc(F)c3c2Cl)CC1 (configuration not stated) | 293% |  | 
23 | Cc1ccccc1C(C(=O)NC1CCCCC1)N(C(=O)Cn1ccnc1C)c1cccc(F)c1 (configuration not stated) | 11.6% |  | 
24 | CS(=O)(=O)N(Cc1ccco1)CC(O)Cn1c2ccccc2c2ccccc21 (configuration not stated) | 16% |  | 
25 | COc1ccc2c(Oc3ccc(NC(=O)c4c(C)n(CC(C)(C)O)n(-c5ccccc5)c4=O)cc3F)ccnc2c1 |  |  | inactive; activator
26 | CC[C@]1(O)C[C@@H]2CN(CCc3c([nH]c4ccccc34)[C@@](C(=O)OC)(c3cc4c(cc3OC)N(C)[C@H]3[C@@](O)(C(=O)OC)[C@H](OC(C)=O)[C@]5(CC)C=CCN6CC[C@]43[C@@H]65)C2)C1 | 112% |  | 
27 | CN(C)Cc1ccc(-c2nc3cccc4c3n2CCNC4=O)cc1 | 17.7% |  | 
28 | CC(C)C(=O)Nc1ncc(-c2cc(C(F)F)nn2-c2c(Cl)cccc2Cl)s1 |  |  | inactive
29 | CC(=O)N(C)C1(c2ccccc2)CCN(CCC[C@]2(c3ccc(Cl)c(Cl)c3)CCCN(C(=O)c3ccccc3)C2)CC1 | 88.8% |  | 
30 | O=c1[nH]cnc2c1ncn2[C@H]1CC[C@@H](CO)O1 |  |  | inactive
31 | Cc1ccc(Nc2cc(-c3cccc(N4C(=O)c5ccccc5C4=O)c3)ncn2)cc1NS(C)(=O)=O |  |  | inactive
32 | CCn1c(C(=O)N(C2CC2)C2CC2)cc2c3c(ncn3C)c(Nc3cc(C)n(C)n3)nc21 | -13.4% |  | 
